Measured values as given in PubChem BioAssay (Tox21).
Records with an inconclusive call do not appear. Where a call stands in place of a potency, no number is given. The source made the active and inactive calls. Calls follow the shape of the dose curve; as a rule, active = well fitted curve in the direction sought with a large enough effect in the repeat runs; inconclusive = weak or mixed curves; inactive = no such curve, though single readings can be large; an effect the other way counts as inactive or inconclusive.

Key:
[1] = molecular target: Voltage-gated inwardly rectifying potassium channel KCNH2 (Homo sapiens) (UniProt Q12809); assay: Human Ether-a-go-go-Related Gene (hERG) channel small molecule antagonists: fluorescence cell-based qHTS assay (AID 1671200); settings: hERG-U2OS cells, FluxOR thallium flux fluorescence; series mostly up to 76.8 µM
Voltage-gated inwardly rectifying potassium channel KCNH2 (Homo sapiens), sequence (Q12809 whole entry, looked up): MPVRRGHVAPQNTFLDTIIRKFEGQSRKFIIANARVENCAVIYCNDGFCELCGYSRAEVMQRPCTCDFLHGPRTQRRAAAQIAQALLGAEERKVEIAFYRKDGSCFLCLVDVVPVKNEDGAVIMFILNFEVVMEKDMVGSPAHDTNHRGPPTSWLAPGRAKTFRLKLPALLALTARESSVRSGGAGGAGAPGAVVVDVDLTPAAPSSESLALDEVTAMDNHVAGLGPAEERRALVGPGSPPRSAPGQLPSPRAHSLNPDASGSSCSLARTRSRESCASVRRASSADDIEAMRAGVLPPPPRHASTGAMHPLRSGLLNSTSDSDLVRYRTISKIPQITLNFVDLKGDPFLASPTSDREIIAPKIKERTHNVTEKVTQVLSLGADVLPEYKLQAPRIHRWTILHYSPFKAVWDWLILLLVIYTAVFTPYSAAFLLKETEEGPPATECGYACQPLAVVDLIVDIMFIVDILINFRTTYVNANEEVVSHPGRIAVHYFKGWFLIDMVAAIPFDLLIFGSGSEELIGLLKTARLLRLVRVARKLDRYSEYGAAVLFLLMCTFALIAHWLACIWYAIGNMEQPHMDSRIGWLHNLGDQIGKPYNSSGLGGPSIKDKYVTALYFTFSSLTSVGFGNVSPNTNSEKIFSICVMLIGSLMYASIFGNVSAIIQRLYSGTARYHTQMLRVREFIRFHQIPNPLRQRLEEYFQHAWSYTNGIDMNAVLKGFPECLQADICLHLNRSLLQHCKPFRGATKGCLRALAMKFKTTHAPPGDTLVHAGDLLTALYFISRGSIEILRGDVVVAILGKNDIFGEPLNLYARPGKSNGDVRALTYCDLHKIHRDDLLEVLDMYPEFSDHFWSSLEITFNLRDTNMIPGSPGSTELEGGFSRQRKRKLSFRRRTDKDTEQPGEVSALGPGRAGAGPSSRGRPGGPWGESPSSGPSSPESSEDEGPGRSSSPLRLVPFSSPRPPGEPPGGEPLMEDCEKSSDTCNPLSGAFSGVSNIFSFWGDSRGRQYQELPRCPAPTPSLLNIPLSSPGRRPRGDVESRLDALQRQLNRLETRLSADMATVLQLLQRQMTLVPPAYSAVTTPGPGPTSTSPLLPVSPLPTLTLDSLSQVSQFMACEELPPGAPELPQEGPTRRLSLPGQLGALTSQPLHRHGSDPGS
In short: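 In this thallium-flux screen, overnight-cultured U2OS cells bearing the channel are dye-loaded in darkness for an hour, rested 10 min at room temperature, and then monitored kinetically at 480/540 nm for two minutes post-stimulus.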

[2] = molecular target: Cytochrome P450 3A4 (Homo sapiens) (UniProt P08684); assay: Cytochrome P450 Family 3 Subfamily A Member 4 (CYP3A4) small molecule antagonists: luciferase reporter qHTS assay (AID 1671201); settings: P450-Glo CYP3A4 enzyme, luciferin luminescence, 1 h; series mostly up to 115 µM
Cytochrome P450 3A4 (Homo sapiens), sequence (P08684 whole entry, looked up): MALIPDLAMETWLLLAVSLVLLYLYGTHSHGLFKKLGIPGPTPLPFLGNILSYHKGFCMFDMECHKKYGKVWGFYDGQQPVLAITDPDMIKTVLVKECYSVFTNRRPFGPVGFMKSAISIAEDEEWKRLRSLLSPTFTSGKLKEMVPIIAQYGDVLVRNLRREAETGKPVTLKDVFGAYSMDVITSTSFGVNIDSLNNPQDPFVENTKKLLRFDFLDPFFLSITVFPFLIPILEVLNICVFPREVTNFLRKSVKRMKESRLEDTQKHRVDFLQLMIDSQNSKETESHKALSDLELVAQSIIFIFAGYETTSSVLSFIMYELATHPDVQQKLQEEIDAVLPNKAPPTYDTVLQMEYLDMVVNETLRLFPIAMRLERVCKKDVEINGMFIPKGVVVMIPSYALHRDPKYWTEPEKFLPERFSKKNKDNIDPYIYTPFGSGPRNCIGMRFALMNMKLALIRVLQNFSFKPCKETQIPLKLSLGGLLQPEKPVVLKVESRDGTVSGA
In short: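 CYP3A4 activity was followed with a P450-Glo proluciferin substrate. Test compounds in DMSO were preincubated 10 min; NADPH regeneration then ran 1 h, and light output was read 20 min after detection reagent.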

[3] = molecular target: Cytochrome P450 1A2 (Homo sapiens) (UniProt P05177); assay: Cytochrome P450 Family 1 Subfamily A Member 2 (CYP1A2) small molecule antagonists: luciferase reporter qHTS assay (AID 1671199); settings: P450-Glo CYP1A2 enzyme, luciferin luminescence, 1 h; series mostly up to 53 µM
Cytochrome P450 1A2 (Homo sapiens), sequence (P05177 whole entry, looked up): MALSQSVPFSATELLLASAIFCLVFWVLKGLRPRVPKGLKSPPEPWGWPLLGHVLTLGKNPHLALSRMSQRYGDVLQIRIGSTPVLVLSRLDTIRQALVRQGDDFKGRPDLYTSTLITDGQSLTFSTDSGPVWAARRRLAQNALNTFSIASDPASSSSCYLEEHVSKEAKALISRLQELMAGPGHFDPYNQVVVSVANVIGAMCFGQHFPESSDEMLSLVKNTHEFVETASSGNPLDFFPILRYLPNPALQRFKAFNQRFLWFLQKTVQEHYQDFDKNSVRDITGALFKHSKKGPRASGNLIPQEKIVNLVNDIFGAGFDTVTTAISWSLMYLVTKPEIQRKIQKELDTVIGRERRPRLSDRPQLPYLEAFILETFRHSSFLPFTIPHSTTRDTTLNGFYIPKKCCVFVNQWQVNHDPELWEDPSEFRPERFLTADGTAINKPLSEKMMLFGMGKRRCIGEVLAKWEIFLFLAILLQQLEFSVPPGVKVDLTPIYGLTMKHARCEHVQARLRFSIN
In short: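 Luminescence readout (relative luminescence units) after luciferin detection reagent, 20 min RT. Preceded by 1 h room-temperature CYP1A2 reaction with NADPH regeneration solution following 10 min compound preincubation with enzyme and proluciferin substrate. Furafylline positive control.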
Also: nearly all actives have a fitted effect of over 50% in size.
Potency is read from the fitted curve at half-maximal effect.

**Q.** What does the source list for O=C(O)CC(=O)C(=O)O?
**A.** Potency [1]: inactive; Potency [2]: inactive

**Q.** Which Potency [1] does the source give for C[C@@H]1C[C@H]2O[C@@]3(O[C@@H]2C(C)(C)O)[C@H](O)[C@@]2(C)[C@@H]4CC[C@H]5C(C)(C)[C@@H](O[C@@H]6OC[C@@H](O)[C@H](O)[C@H]6O)CC[C@@]56C[C@@]46CC[C@]2(C)[C@@H]13 here?
**A.** Its Potency is “inactive”.

**Q.** With CCN(CC)CCOC(=O)C(Cc1cccc2ccccc12)CC1CCCO1 (centres undefined) as the compound, how does the Potency [1] read?
**A.** Its Potency is 9.52 µM (active).

**Q.** With CC(=O)c1ccc2c(c1)N(CCCN1CCC(CCO)CC1)c1ccccc1S2 as the compound, how does the Potency [1] read?
**A.** The Potency was 3.01 µM (active).

**Q.** Which Potency [1] does the source give for CN(C)CCCN1c2ccccc2Sc2ccccc21 here?
**A.** The Potency was 9.52 µM (active).

**Q.** Which results are given for CC(C)(COC(=O)c1ccccc1)COC(=O)c1ccccc1?
**A.** Potency [3]: 39.9 µM (active); Potency [2]: inactive

**Q.** CCCCc1ncc(/C=C(\Cc2cccs2)C(=O)O)n1Cc1ccc(C(=O)O)cc1 was tested. Which Potency [1] did it give?
**A.** The Potency was “inactive”.

**Q.** With OCCNCc1ccccc1 as the compound, how does the Potency [2] read?
**A.** The Potency was “inactive”.

**Q.** What does the source list for CCCCCCCCCCCCCCOS(=O)(=O)O?
**A.** Potency [3]: inactive; Potency [1]: inactive; Potency [2]: inactive

**Q.** How did the Potency [1] turn out when O=C(c1ccc(F)cc1)C1CCN(CCn2c(=S)[nH]c3ccccc3c2=O)CC1 was run?
**A.** The Potency was 0.601 µM (active).

**Q.** Which Potency [1] does the source give for CC(C)O.CC(C)O.CCOC(=O)/C=C(\C)O.CCOC(=O)/C=C(\C)O.[Ti] here?
**A.** The Potency was “inactive”.

**Q.** For C[C@H](CCC(=O)O)[C@H]1CC[C@H]2[C@@H]3CC[C@@H]4C[C@H](O)CC[C@]4(C)[C@H]3C[C@H](O)[C@]12C, which Potency [1] is on record?
**A.** The Potency was “inactive”.

**Q.** Which results are given for CCCCCCCCCOS(=O)(=O)O?
**A.** Potency [1]: inactive; Potency [2]: inactive

**Q.** Which Potency [3] does the source give for COc1ccc(C(=O)Nc2nc3ccccc3c(NCc3ccccc3)c2C#N)cc1 here?
**A.** Its Potency is 15.9 µM (active).

**Q.** What about the Potency [2] of the same compound?
**A.** The Potency was 4.48 µM (active).

**Q.** Which Potency [1] does the source give for CN(Cc1ccc(C(C)(C)C)cc1)Cc1cccc2ccccc12 here?
**A.** Its Potency is 19 µM (active).

**Q.** What about the Potency [2] of the same compound?
**A.** Its Potency is “inactive”.

**Q.** Which results are given for CC(C)Nc1ccc(NC(C)C)c2c1C(=O)c1ccccc1C2=O?
**A.** Potency [3]: 2.34 µM (active); Potency [1]: inactive; Potency [2]: 3.3 µM (active)

**Q.** How did the Potency [3] turn out when C[N+]1(CC2COC(c3ccccc3)(C3CCCCC3)O2)CCCCC1 (centres undefined) was run?
**A.** The Potency was “inactive”.

**Q.** And the Potency [1]?
**A.** Its Potency is 15.1 µM (active).

**Q.** What about the Potency [2] of the same compound?
**A.** Its Potency is 3.89 µM (active).

**Q.** C=CC(=O)OCCOc1ccccc1 was tested. Which Potency [1] did it give?
**A.** The Potency was “inactive”.

**Q.** With CN(C)CCN(Cc1ccc(Cl)cc1)c1ccccn1 as the compound, how does the Potency [1] read?
**A.** The Potency was 2.39 µM (active).

**Q.** And the Potency [2]?
**A.** The Potency was “inactive”.

**Q.** With O=C(O)c1ccc(-n2nc(-c3ccccc3O)nc2-c2ccccc2O)cc1 as the compound, how does the Potency [3] read?
**A.** Its Potency is “inactive”.

**Q.** And the Potency [1]?
**A.** The Potency was “inactive”.

**Q.** What about the Potency [2] of the same compound?
**A.** Its Potency is “inactive”.
